# Test results published in paper PMC7862700, “An all-to-all approach to the identification of sequence-specific readers for epigenetic DNA modifications on cytosine”.
# Key:
# Assay in all cases: DAPPL (digital affinity profiling via proximity ligation, sequencing); 10 mM Tris-HCl pH 7.5, 50 mM NaCl, 1 mM DTT, 4% glycerol, room temperature, 30 min; GST-TFs on glutathione beads, 16-mer random dsDNA library, 0.1% formaldehyde crosslink after washing; high values mean tight binding
# Conditions in all cases: protein: recombinant; tags: N-terminal GST; dsDNA, one strand shown
# EHF = target: T1, EHF (Homo sapiens, UniProt Q9NZC4 1-300)
# T1 sequence: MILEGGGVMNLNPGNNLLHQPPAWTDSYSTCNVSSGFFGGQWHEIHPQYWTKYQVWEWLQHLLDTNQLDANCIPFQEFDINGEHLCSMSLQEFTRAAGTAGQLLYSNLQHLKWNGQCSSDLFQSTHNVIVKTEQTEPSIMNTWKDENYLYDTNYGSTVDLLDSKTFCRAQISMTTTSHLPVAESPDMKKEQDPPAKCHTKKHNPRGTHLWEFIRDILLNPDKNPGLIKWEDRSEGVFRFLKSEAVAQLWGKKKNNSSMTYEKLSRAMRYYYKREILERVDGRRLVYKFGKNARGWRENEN
# Summary of the method: (§1)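 Pools were built from human transcription factors expressed in yeast as GST fusions, captured on glutathione beads and DNA-barcoded, along with a tag-only sample. Incubation with 200 nmole of a 16-mer random double-stranded DNA library lasted 30 min at room temperature in Tris/NaCl/DTT/glycerol buffer, and was followed by washing, 0.1% formaldehyde crosslinking, proximity ligation, PCR amplification and Illumina NextSeq500 sequencing. Binding signal is the quotient of each hexamer's read frequency for a factor and its frequency for the tag-only sample.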
# SPIB = SPIB (Homo sapiens, UniProt Q01892 1-262)
# Summary of the method: as §1
# ELK3 = target: T2, ELK3 (Homo sapiens, UniProt P41970 1-407)
# T2 sequence: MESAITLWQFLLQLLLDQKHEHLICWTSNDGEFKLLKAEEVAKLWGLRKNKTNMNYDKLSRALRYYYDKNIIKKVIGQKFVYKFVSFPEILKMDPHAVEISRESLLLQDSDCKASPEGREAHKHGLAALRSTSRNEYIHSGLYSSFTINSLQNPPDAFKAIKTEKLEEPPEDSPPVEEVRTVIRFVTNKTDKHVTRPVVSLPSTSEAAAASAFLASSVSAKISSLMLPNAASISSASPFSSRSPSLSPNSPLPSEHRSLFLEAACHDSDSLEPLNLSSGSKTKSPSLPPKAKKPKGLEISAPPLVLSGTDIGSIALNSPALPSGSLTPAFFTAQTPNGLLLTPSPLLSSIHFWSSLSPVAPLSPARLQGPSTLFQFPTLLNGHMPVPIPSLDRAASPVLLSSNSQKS
# Summary of the method: as §1
# SPIC = target: T3, SPIC (Homo sapiens, UniProt Q8N5J4 1-248)
# T3 sequence: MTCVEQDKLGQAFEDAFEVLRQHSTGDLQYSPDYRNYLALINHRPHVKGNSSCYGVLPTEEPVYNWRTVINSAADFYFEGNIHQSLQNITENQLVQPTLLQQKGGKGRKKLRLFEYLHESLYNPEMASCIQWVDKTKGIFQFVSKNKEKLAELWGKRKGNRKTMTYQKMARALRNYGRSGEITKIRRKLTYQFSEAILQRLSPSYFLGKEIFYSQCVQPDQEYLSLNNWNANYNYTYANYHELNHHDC
# Summary of the method: as §1
# ELK4 = target: T4, ELK4 (Homo sapiens, UniProt P28324-2 1-405)
# T4 sequence: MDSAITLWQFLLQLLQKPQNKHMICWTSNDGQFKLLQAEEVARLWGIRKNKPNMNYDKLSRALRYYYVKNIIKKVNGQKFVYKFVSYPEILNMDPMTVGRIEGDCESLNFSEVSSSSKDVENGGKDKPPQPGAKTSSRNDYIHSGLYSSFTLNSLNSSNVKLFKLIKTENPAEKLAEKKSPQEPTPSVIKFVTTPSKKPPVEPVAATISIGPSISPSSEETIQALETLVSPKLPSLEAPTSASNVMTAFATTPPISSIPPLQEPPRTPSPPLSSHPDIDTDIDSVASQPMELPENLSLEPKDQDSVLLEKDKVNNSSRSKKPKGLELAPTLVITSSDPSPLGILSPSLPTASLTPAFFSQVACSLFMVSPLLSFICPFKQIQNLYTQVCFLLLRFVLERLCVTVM
# Summary of the method: as §1
# ETV2 = target: T5, ETV2 (Homo sapiens, UniProt O00321 1-342)
# T5 sequence: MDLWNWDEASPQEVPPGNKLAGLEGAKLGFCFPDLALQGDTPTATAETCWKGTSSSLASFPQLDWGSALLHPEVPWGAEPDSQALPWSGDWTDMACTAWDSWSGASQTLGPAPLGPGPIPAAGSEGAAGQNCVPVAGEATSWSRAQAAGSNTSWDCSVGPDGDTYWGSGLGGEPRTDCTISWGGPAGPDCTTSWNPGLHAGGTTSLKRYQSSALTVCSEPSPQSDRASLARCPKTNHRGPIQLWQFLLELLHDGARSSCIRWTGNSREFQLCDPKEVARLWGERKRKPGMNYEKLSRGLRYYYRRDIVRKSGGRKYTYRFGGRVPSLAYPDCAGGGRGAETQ
# Summary of the method: as §1
# ETV7 = target: T6, ETV7 (Homo sapiens, UniProt Q9Y603 1-341)
# T6 sequence: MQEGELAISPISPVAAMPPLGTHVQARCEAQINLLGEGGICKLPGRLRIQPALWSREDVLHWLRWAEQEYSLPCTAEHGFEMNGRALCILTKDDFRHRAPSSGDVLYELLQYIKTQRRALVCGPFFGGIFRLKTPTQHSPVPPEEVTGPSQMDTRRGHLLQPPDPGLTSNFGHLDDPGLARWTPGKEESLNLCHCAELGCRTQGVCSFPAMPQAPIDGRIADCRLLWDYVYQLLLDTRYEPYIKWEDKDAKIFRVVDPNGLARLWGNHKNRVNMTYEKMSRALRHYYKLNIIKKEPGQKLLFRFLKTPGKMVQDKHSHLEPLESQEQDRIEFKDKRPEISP
# Summary of the method: as §1
# ERG = target: T7, ERG (Homo sapiens, UniProt P11308 1-479)
# T7 sequence: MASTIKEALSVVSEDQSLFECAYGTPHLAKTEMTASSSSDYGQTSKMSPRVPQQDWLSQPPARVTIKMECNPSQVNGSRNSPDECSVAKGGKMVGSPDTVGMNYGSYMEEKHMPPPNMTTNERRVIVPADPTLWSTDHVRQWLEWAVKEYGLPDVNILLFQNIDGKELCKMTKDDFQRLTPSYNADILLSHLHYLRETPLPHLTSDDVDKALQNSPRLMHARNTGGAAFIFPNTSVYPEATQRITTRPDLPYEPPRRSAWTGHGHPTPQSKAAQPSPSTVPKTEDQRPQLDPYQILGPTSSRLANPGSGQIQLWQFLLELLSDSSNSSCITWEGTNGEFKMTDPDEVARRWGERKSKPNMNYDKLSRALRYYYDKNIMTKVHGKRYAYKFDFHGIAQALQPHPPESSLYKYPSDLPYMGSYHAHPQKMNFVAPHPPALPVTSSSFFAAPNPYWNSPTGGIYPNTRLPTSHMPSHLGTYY
# Summary of the method: as §1
# ELF3 = target: T8, ELF3 (Homo sapiens, UniProt P78545 1-371)
# T8 sequence: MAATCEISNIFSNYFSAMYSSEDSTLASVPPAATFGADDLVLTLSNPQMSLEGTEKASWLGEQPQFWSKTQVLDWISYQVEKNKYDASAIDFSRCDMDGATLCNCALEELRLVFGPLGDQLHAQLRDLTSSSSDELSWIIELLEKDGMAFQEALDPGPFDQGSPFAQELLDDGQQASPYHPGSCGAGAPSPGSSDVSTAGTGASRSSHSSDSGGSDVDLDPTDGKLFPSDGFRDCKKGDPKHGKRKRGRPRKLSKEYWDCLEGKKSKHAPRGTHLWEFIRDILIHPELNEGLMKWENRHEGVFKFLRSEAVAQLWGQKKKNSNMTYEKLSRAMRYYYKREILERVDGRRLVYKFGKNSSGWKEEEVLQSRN
# Summary of the method: as §1
# ETV1 = ETV1 (Homo sapiens, UniProt P50549 1-477)
# Summary of the method: as §1
# ETV3L = target: T9, ETV3L (Homo sapiens, UniProt Q6ZN32 1-361)
# T9 sequence: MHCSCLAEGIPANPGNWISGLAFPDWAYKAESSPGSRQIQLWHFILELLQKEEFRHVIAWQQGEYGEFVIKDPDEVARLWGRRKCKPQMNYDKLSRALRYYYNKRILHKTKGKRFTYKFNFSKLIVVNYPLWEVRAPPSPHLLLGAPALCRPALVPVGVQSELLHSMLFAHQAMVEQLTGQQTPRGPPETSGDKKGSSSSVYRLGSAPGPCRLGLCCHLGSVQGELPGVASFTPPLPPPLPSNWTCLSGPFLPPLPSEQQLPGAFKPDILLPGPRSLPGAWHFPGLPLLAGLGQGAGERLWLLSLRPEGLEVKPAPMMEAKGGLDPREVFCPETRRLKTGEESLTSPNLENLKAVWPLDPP
# Summary of the method: as §1
# SPDEF = target: T10, SPDEF (Homo sapiens, UniProt O95238 1-335)
# T10 sequence: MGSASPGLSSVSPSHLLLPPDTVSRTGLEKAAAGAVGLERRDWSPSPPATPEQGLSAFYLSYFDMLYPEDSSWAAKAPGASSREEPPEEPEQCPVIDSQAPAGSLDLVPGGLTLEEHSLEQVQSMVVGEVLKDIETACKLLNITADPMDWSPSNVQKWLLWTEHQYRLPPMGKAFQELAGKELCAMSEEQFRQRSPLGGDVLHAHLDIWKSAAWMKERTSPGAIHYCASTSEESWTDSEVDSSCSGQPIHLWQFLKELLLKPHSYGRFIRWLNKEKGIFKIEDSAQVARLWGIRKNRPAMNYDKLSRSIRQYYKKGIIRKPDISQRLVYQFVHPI
# Summary of the method: as §1
# ETV3 = target: T11, ETV3 (Homo sapiens, UniProt P41162-2 1-143)
# T11 sequence: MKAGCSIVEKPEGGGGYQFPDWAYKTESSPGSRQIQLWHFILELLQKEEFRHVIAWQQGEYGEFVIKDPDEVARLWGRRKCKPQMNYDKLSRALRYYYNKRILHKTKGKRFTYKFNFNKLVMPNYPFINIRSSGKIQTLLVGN
# Summary of the method: as §1
# Chain of SPIB (Q01892 whole entry): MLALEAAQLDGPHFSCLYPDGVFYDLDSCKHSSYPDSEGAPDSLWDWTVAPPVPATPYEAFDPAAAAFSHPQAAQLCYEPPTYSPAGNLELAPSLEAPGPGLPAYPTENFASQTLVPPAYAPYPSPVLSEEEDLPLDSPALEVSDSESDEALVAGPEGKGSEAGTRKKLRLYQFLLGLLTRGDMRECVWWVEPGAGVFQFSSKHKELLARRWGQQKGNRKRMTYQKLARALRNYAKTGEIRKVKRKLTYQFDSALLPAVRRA
# Chain of ETV1 (P50549 whole entry): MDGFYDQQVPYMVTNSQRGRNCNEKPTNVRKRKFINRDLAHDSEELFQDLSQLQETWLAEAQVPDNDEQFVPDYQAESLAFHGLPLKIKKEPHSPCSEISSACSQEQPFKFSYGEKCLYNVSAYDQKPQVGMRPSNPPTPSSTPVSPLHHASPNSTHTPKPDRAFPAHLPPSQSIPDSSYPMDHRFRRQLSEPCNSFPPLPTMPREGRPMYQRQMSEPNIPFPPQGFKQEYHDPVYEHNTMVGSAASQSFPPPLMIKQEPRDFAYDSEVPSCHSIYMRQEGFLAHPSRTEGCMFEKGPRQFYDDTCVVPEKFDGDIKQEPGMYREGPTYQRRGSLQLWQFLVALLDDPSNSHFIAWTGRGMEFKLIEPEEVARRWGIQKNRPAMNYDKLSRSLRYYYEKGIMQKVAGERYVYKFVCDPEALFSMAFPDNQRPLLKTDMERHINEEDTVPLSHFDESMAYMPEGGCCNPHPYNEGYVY
sequence,measurement,setting,value
CGCGCA,binding signal,EHF,"1.07 fold enrichment (6-mer frequency, TF over GST control)"
same,binding signal,SPIB,"1.04 fold enrichment (6-mer frequency, TF over GST control)"
same,binding signal,ELK3,"1.01 fold enrichment (6-mer frequency, TF over GST control)"
same,binding signal,SPIC,"1.01 fold enrichment (6-mer frequency, TF over GST control)"
same,binding signal,ELK4,"1.13 fold enrichment (6-mer frequency, TF over GST control)"
same,binding signal,ETV2,"1.02 fold enrichment (6-mer frequency, TF over GST control)"
AAGGCC,binding signal,SPIC,"1.06 fold enrichment (6-mer frequency, TF over GST control)"
same,binding signal,ETV7,"1.01 fold enrichment (6-mer frequency, TF over GST control)"
AGGTCC,binding signal,ERG,"1.02 fold enrichment (6-mer frequency, TF over GST control)"
same,binding signal,EHF,"1.05 fold enrichment (6-mer frequency, TF over GST control)"
same,binding signal,SPIC,"1.2 fold enrichment (6-mer frequency, TF over GST control)"
same,binding signal,ELK4,"1.02 fold enrichment (6-mer frequency, TF over GST control)"
same,binding signal,ETV2,"1.08 fold enrichment (6-mer frequency, TF over GST control)"
same,binding signal,ELF3,"1.07 fold enrichment (6-mer frequency, TF over GST control)"
same,binding signal,ETV1,"1.05 fold enrichment (6-mer frequency, TF over GST control)"
same,binding signal,ETV3L,"1.03 fold enrichment (6-mer frequency, TF over GST control)"
same,binding signal,SPDEF,"1.24 fold enrichment (6-mer frequency, TF over GST control)"
same,binding signal,ETV3,"1.03 fold enrichment (6-mer frequency, TF over GST control)"
